Common to all, as to test: log2 fold change, soluble protein after heating vs DMSO (PISA); higher = thermal stabilisation; K562 cells, 10 uM, 30 min; active = over 0.2 and 3.5 SD of the protein, either way, in both replicates (recomputed)
Compound in assay [1]: CC1=C(C=C(C=C1)NC(=O)C2=CC(=CC=C2)C(C)(C)C#N)NC3=CC4=C(C=C3)N=CN(C4=O)C
Put shortly:
(§1)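 Thermal stability values are relative to control samples and come from duplicates. They are expressed as log2 fold changes. For measurement, K562 cells (2×10^6 cells/mL) received 10 μM compound for 30 min, and aliquots were heated for 3 min over 48°C-58°C, pooled, and extracted at 4°C in PBS with 0.5% NP-40. Soluble protein, the supernatant after 21,000xg for 90 min, was quantified by TMTpro 16plex LC-MS/MS with equalised channel sums.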

Compound in assay [2]: CC1=C(C=C(C=C1)NC(=O)C2=CC(=CC=C2)N(C)C)NC(=O)C3=CC=C(C=C3)O
The essentials:
as §1

Compound in assay [3]: CC1=CC=C(C=C1)SC2=C3C=C(SC3=CN=C2)C(=O)N
Put shortly:
as §1

Compound in assay [4]: CC1=NC(=CC=C1)C2=C(N=C(N2)C(C)(C)C)C3=CC4=NC=CN=C4C=C3
The essentials: as §1

Compound in another assay: CCCCN(Cc1ccc(C(=O)NO)cc1)C(=O)Nc1ccccc1 [Nexturastat A]
The essentials: as §1

Compound in another assay: CCCS(=O)(=O)Nc1ccc(F)c(C(=O)c2c[nH]c3ncc(-c4ccc(Cl)cc4)cc23)c1F [vemurafenib]
The essentials: as §1

Compound in assay [5]: CCCS(=O)(=O)Nc1ccc(F)c(C(=O)c2c[nH]c3ncc(Cl)cc23)c1F
Put shortly:
as §1

Compound in assay [6]: CCCc1cc(C)[nH]c(=O)c1CNC(=O)c1cc(-c2ccnc(N3CCN(C)CC3)c2)cc2c1cnn2C(C)C
The essentials: as §1

Compound in another assay: CCN(CC)Cc1ccc2cc(COC(=O)Nc3ccc(C(=O)NO)cc3)ccc2c1 [givinostat]
Put shortly:
as §1

Compound in another assay: CCN(CCCOc1ccc2c(Nc3cc(CC(=O)Nc4cccc(F)c4)[nH]n3)ncnc2c1)CCOP(=O)(O)O [barasertib]
Put shortly:
as §1

Compound in assay [7]: CC[C@@H]1C(=O)N(C)c2cnc(Nc3ccc(C(=O)NC4CCN(C)CC4)cc3OC)nc2N1C1CCCC1
The essentials: as §1

Compound in a further assay: CC[C@@H]1C(=O)N(C)c2cnc(Nc3ccc(C(=O)N[C@H]4CC[C@H](N5CCN(CC6CC6)CC5)CC4)cc3OC)nc2N1C(C)C [volasertib]
Put shortly:
as §1

Compound in assay [8]: CC[C@H](C)N1C=C(C2=C(C=C(C=C21)C3=CN=C(C=C3)N4CCNCC4)C(=O)NCC5=C(C=C(NC5=O)C)C)C
Put shortly: as §1

Compound in another assay: CC[C@H](C)[C@@H](C(=O)N[C@@H]([C@@H](C)O)C(=O)N[C@@H](CC(C)C)C(=O)[C@]1(CO1)C)NC(=O)[C@H]([C@@H](C)CC)N(C)C(=O)C [epoxomicin]
The essentials:
as §1

Compound in assay [9]: CCn1c(C(=O)N(C2CC2)C2CC2)cc2c3c(ncn3C)c(Nc3cc(C)n(C)n3)nc21
The essentials: as §1

Compound in assay [10]: CCn1cc(-c2ccnc3[nH]c(-c4cccc(CN(C)C)c4)cc23)c(-c2ccc(NC(=O)N(C)C)cc2)n1
The essentials:
as §1

Compound in assay [11]: CN(C)CC(=O)Nc1ccc2[nH]c(=O)c3ccccc3c2c1
Put shortly: as §1

Compound in another assay: CN(CCOC1=CC=C(C=C1)C[C@H]2C(=O)NC(=O)S2)C3=CC=CC=N3 (racemic) [rosiglitazone]
Put shortly: as §1

Compound in assay [12]: CN1C2=C(C3=C1C(=O)N(N=C3)CC4=CC(=CC=C4)N)SC(=C2)S(=O)C
The essentials: as §1

Compound in assay [13]: CN1CCC(CNc2ccc3ncc(-c4cccc(OC(F)(F)F)c4)n3n2)CC1
The essentials:
as §1

The full data set covers some 7,900 targets. This sample favours those with a hit. About 0.6% of all pairs of compound and target were hits. A number with no mark means an inactive call.

Chain of UniProt Q9P016 (Q9P016 whole entry, looked up): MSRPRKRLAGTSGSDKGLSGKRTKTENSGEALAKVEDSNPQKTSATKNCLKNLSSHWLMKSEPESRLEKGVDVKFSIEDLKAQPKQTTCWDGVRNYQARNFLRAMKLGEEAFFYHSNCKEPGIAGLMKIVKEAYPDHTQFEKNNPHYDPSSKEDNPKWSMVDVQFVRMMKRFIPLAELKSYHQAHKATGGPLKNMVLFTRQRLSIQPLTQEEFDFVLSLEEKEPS
Chain of UniProt Q9Y6I9 (Q9Y6I9 whole entry, looked up): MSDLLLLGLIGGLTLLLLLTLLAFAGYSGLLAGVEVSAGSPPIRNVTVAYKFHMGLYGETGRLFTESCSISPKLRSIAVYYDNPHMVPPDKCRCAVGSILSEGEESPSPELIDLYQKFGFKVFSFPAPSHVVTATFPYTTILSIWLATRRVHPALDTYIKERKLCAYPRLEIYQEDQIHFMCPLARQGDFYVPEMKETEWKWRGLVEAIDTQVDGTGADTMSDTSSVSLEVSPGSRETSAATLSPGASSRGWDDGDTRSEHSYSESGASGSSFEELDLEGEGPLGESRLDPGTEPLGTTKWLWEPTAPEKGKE
Chain of UniProt O00506 (O00506 whole entry, looked up): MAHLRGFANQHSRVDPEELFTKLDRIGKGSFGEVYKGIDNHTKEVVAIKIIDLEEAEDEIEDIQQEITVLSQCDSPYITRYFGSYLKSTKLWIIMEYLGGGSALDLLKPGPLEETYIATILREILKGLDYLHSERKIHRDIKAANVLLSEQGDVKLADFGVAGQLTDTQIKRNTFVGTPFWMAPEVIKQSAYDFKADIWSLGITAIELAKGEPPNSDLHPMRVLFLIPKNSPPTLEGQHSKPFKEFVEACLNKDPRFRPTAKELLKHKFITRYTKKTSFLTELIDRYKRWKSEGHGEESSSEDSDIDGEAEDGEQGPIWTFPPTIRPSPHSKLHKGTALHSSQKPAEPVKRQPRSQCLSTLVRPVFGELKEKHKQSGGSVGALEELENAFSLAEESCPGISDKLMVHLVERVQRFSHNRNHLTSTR
Chain of UniProt Q07157 (Q07157 whole entry, looked up): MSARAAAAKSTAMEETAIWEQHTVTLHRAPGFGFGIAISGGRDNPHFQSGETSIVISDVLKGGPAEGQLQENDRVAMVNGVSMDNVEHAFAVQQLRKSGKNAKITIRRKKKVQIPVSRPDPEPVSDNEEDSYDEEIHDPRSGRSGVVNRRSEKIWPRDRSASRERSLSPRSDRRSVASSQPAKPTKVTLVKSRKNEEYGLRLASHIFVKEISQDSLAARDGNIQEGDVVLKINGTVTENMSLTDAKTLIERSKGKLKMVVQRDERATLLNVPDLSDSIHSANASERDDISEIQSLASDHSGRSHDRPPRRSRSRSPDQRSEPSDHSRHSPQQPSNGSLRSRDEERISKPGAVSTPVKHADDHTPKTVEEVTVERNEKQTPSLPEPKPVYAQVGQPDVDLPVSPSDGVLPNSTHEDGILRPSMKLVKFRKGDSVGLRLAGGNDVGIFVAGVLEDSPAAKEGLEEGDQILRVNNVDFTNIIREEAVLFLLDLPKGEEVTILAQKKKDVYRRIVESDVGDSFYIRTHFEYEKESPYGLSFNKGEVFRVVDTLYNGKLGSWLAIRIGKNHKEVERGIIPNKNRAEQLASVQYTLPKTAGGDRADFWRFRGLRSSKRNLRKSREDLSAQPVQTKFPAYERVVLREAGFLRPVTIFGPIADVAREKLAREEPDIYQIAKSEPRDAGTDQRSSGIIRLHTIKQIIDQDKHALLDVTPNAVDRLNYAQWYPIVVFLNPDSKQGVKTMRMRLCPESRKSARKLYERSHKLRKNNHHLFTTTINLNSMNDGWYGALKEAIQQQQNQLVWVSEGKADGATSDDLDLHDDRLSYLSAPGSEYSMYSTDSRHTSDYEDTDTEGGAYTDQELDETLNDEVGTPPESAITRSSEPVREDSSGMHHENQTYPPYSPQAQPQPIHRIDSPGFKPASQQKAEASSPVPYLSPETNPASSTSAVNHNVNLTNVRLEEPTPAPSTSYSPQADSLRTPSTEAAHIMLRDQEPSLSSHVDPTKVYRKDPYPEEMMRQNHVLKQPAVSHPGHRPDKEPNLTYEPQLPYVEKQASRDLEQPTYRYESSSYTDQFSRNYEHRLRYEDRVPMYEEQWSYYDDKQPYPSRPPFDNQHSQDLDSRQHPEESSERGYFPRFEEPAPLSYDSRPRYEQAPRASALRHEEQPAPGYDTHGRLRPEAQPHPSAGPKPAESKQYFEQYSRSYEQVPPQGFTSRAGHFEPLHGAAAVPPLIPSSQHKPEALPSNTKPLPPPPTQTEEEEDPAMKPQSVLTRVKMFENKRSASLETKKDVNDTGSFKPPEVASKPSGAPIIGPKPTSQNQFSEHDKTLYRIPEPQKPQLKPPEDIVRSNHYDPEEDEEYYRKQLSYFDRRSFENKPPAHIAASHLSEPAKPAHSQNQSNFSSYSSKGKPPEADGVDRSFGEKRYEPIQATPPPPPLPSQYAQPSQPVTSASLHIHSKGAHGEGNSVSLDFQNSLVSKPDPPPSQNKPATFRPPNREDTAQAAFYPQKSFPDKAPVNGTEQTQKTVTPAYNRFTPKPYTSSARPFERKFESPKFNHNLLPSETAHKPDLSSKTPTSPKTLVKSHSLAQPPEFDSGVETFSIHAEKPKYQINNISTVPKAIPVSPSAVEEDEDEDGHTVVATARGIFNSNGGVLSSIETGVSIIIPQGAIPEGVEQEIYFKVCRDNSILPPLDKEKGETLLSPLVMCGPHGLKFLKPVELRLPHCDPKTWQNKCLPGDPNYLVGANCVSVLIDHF
Chain of UniProt Q13043 (Q13043 whole entry, looked up): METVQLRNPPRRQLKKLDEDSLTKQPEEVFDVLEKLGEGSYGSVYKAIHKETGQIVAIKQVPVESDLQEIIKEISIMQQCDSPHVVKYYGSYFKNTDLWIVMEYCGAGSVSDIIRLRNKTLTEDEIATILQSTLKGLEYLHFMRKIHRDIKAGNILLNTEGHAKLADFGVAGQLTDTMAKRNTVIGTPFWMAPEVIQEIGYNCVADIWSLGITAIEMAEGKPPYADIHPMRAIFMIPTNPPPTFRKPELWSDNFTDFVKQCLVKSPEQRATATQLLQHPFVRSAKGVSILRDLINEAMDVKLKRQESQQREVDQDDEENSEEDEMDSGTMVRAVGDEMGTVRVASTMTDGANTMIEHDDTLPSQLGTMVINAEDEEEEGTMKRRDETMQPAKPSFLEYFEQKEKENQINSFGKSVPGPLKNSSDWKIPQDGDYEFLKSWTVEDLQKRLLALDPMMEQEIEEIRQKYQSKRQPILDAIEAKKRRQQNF
Chain of UniProt Q658P3 (Q658P3 whole entry, looked up): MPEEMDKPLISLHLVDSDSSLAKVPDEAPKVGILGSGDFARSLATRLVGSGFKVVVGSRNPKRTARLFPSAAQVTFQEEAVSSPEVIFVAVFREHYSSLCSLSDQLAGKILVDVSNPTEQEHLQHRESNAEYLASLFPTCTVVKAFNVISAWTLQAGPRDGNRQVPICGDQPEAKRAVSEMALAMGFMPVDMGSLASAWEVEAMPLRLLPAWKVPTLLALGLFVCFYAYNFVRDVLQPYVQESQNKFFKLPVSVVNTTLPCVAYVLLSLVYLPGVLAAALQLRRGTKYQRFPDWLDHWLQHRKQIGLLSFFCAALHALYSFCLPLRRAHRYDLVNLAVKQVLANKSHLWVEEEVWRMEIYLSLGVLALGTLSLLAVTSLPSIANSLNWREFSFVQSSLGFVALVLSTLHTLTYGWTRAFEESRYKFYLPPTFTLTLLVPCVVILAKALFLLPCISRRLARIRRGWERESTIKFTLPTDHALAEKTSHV

Regarding STK25 (UniProt O00506), the log2 fold change was -0.102 in [1]; 0.014 in assay [2]; -0.011 in [3]; 0.029 in assay [4]; -0.006 with Nexturastat A; -0.021 with vemurafenib. For the same target, the log2 fold change in assay [5] is 0.011; in [6], -0.052; with givinostat, 0.056; with barasertib, 0.025; in assay [7] it was -0.031; in the assay with volasertib, -0.107. Moreover, the log2 fold change in [8] is 0.024; with epoxomicin, 0.033; in assay [9], -0.041; in [10], -0.008; in assay [11], -0.024; in the assay with rosiglitazone, 0.077. Also, the log2 fold change in [12] is 0.017; in assay [13], -0.216.

With TEX264 (UniProt Q9Y6I9), the log2 fold change was 0.053 in [1]; -0.016 in assay [2]; -0.008 in assay [3]; 0.013 in [4]; 0.023 in the assay with Nexturastat A; -0.002 with vemurafenib. The log2 fold change in assay [5] is -0.049; in assay [6], 0.014; with givinostat, 0.317; with barasertib, 0.032; in assay [7], 0.016; with volasertib, 0.356. Also, the log2 fold change is -0.073 in assay [8]; 0 with epoxomicin; -0.201 in [9]; 0.499 in assay [10]; 0.098 in [11]; 0.039 with rosiglitazone. In addition, the log2 fold change is 0.182 in [12] and 0.262 in assay [13].

Turning to TJP1 (UniProt Q07157), the log2 fold change was 0.03 in assay [1]; -0.039 in assay [2]; 0.011 in assay [3]; -0.012 in assay [4]; -0.005 in the assay with Nexturastat A; 0.041 in the assay with vemurafenib. The log2 fold change in assay [5] is 0.065; in [6] it was -0.021; with givinostat, 0.102; with barasertib, 0.033; in assay [7] it was -0.023; with volasertib, -0.166. Also, the log2 fold change is 0.022 in [8]; 0.007 in the assay with epoxomicin; -0.023 in assay [9]; -0.052 in assay [10]; 0.012 in [11]; 0.019 in the assay with rosiglitazone. Besides, the log2 fold change was 0 in [12] and -0.071 in assay [13].

Regarding STK4 (UniProt Q13043), the log2 fold change in [1] was -0.065; in [2], 0.018; in assay [3], -0.022; in assay [4], 0.007; in the assay with Nexturastat A it was 0.004; with vemurafenib, -0.024. Further, the log2 fold change was -0.014 in assay [5]; 0.005 in assay [6]; -0.006 with givinostat; 0.032 with barasertib; 0.024 in assay [7]; 0.006 in the assay with volasertib. For the same target, the log2 fold change in [8] is 0.014; in the assay with epoxomicin, 0.033; in assay [9], -0.029; in assay [10], -0.041; in assay [11], 0.013; in the assay with rosiglitazone it was 0.03. Further, the values for the log2 fold change in assay [12] and in [13] were 0.004 and -0.061, respectively.

For the target SUPT5H (UniProt O00267), the log2 fold change was 0.004 in assay [1]; -0.054 in assay [2]; 0.006 in assay [3]; 0.013 in [4]; -0.067 in the assay with Nexturastat A; 0.008 in the assay with vemurafenib. Besides, the log2 fold change in assay [5] was 0.068; in assay [6], -0.028; in the assay with givinostat it was 0.035; in the assay with barasertib, 0.04; in [7], -0.018; in the assay with volasertib, -0.224 (active). Further, the log2 fold change in [8] is 0.084; with epoxomicin, 0.062; in assay [9] it was -0.054; in assay [10] it was -0.065; in assay [11], 0.056; with rosiglitazone it was 0.057. Moreover, the results for the log2 fold change in assay [12] and in assay [13] were -0.056 and -0.117, respectively.

As for THYN1 (UniProt Q9P016), the log2 fold change is 0.008 in [1]; 0.013 in assay [2]; 0.003 in [3]; 0.056 in assay [4]; -0.022 in the assay with Nexturastat A; -0.004 in the assay with vemurafenib. In addition, the log2 fold change in [5] is -0.004; in assay [6] it was 0.003; with givinostat, -0.135; in the assay with barasertib, 0.008; in [7], 0.059; with volasertib, 0.09. Besides, the log2 fold change in assay [8] was 0.048; with epoxomicin, 0.016; in assay [9] it was 0.072; in assay [10], -0.04; in assay [11], -0.004; with rosiglitazone it was 0.001. Further, the log2 fold change in [12] was -0.09; in assay [13], 0.09.

Consider STEAP3 isoform 2 (UniProt Q658P3), for which the log2 fold change in assay [1] was -0.009; in [2], 0.015; in assay [3] it was 0.008; in assay [4], -0.003; with Nexturastat A, -0.05; with vemurafenib, -0.027. For the same target, the log2 fold change in [5] was 0.007; in assay [6] it was -0.025; in the assay with givinostat it was 0.005; with barasertib, -0.004; in assay [7], 0.036; with volasertib, -0.013. The log2 fold change in [8] was -0.023; in the assay with epoxomicin, 0.01; in [9], 0.028; in assay [10] it was -0.084; in assay [11], 0.002; with rosiglitazone, 0.021. The log2 fold change in [12] is 0.041; in assay [13], -0.096.

Values taken from the supplement of paper PMC10849652.
